Sampled rows, rich in hits. Any-hit rate of the full collection: about 2.5%.
p53ts 32C tox: p53ts cell cytotoxicity, permissive temperature; H1299-p53A138V at 32C, ATP luminescence viability, 24 h; Potency, µM (titrated, usually from 46.1 µM), for inactives: at the highest dose activity change, negative = cytotoxicity, most hits filed as cytotoxic; actives 0.93% (n = 130,000); AID 924;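 also: 0% = DMSO and -100% = full killing by reference compound; nearly all actives have a fitted effect of over 55% in size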
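H1299-p53 A138V cells (temperature-sensitive p53) exposed 24 h to up to 46 uM compound at 32C, where p53 is wild-type in conformation. Viability read as ATP luminescence and normalised to DMSO and 100 uM tamoxifen. AC50 fitted with the Hill equation.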
Luciferase inh: blocks Photinus pyralis firefly luciferase activity. purified firefly luciferase, luminescence, 8 min. Potency, µM (doses to about 57.1 µM), inactives show top-dose activity change, negative = inhibition, usual class: inhibitors. actives 2.2% (n = 72,000). AID 411; also: nearly all actives have a fitted effect of over 40% in size
Target sequence (P08659 whole entry, looked up): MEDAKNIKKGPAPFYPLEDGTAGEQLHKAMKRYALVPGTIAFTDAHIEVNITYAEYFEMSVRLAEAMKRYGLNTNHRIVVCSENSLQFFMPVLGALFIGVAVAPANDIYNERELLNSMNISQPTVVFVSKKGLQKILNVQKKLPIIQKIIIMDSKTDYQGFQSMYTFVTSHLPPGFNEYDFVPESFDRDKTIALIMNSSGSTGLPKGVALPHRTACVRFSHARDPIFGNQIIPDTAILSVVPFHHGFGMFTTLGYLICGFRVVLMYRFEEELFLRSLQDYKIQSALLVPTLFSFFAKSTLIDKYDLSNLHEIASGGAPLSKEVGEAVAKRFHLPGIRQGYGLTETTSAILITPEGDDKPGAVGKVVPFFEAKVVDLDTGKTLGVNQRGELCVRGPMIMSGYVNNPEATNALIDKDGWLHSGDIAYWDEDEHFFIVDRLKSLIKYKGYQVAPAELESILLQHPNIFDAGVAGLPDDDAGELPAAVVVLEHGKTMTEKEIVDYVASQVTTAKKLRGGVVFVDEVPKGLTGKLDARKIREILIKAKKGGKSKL
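Substrate buffer containing 10 uM ATP (pH 7.2 imidazole, Mg2+, KCl, detergent, BSA) is dispensed, compound pinned in, then luciferase/luciferin detector mix added. After 8 min at ambient temperature, light output is measured.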
p53ts 39C tox: kills p53ts cells at the nonpermissive temperature. AID 902. H1299-p53A138V viability at 39C, ATP luminescence, 24 h. actives 1.5% (n = 130,000). Potency, µM (titrated, usually from 46.1 µM), for the others: at the top dose activity change, negative = cell killing, hits mostly cytotoxic; also: nearly all actives have a fitted effect of over 55% in size
* hit, by the source's call; ? = inconclusive; nt = no result given; [ ] = dose if it differs, or a comment. Calls follow the shape of the dose curve; as a rule, active = well fitted curve in the direction sought with a large enough effect; inconclusive = small, poorly fitted or top-dose-only effect, or another doubt; inactive = no such curve, though single readings can be large; an effect the other way counts as inactive or inconclusive. Unless noted, % is scaled to controls: 0 for no effect and ±100 for the full control effect; potency is read from the fitted curve at half-maximal effect.

SMILES | p53ts 32C tox | Luciferase inh | p53ts 39C tox
C/C(=C\C(=O)c1ccc(C)cc1)Nc1cccc(O)c1 | ? | 5.01µM* | -26.6%
Cc1ccc(C(c2ccccc2)c2c(C)[nH]c3ccccc23)s1 (stereo not drawn) | -5.7% | nt | -17.0%
CCOc1ccc(-c2[nH]ncc2Oc2cccc(OC)c2)c(O)c1 | -23.3% | -2.5% | 15.8µM*
Cc1cc(N2CCN(C(=O)c3ccco3)CC2)n2ncc(-c3ccccc3)c2n1 | -5.4% | -21.5% | -5.3%
COc1cc(C(=O)Nc2ccccn2)cc(OC)c1OC | nt | 1.1%[25.5 µM] | nt
CCOc1ccc(NC(=O)c2ccc(NC(=O)CCS(=O)(=O)c3cccs3)cc2)cc1 | 8.5% | nt | 21.1%
c1ccc(CCc2nn3c(-c4ccncc4)nnc3s2)cc1 | 23.6% | -0.6% | 34.9%
O=C(CCCCn1c(=O)c2ccccc2n(Cc2ccccc2F)c1=O)NCc1ccccc1Cl | 6.2% | nt | -11.7%
Cc1cc(C)c2c(=O)n(CC(=O)N3CCC(Cc4ccccc4)CC3)sc2n1 | -1.2% | -26.8% | 6.8%
OC[C@@H]1O[C@@H](n2cnc3c(NC4CCCC4)ncnc32)[C@@H](O)[C@H]1O | 55.8% | 1.8% | 26.7%
CCOC(=O)c1[nH]c(C)c(C(=O)Nc2ccc3c(c2)OCCO3)c1C | 1.7% | -10.3% | -7.0%
CCC/C=C(\CCC)C(NC(=O)c1ccccc1)c1ccc(C(=O)OC)cc1 (stereo not drawn) | 2.0% | nt | -8.6%
CCc1ccc(NC(=O)Nc2ccccc2OCc2cc(=O)n3ccccc3n2)cc1 | ? | nt | 3.16µM*
COc1ccc(N(Cc2ccccc2)C(=O)c2nc(S(C)(=O)=O)ncc2Cl)cc1 | 7.94µM* | nt | 3.98µM*
Cc1ccccc1NC(=O)c1ccc(NC(=O)c2ccco2)cc1 | 5.1% | -3.5% | -8.5%
CCCCCOc1ccccc1Cn1c(=O)oc2ccc(C)cc21 | -6.5% | nt | -5.9%
CN1CCc2cc3c(cc2C(=O)Cc2ccc4c(c2C1)OCO4)OCO3 | -10.9% | 2.2%[11.4 µM] | -5.9%
O=C(Nc1nc2c(s1)CCCC2)c1cccs1 | 10µM* | 5.01µM* | 10µM*
Cc1ccc(C(=O)Nc2ccc(Br)cc2)cc1S(=O)(=O)NCc1ccccc1 | 1.0% | nt | ?
CCN1C(C)=C(C(=O)OC)C(c2ccccc2)N2C(=O)[C@](O)(C(=O)OC)CC(C#N)=C12 (stereo partly drawn) | -0.7%[9.22 µM] | nt | 3.7%[9.22 µM]
COC(=O)[C@@]1(Cc2ccc(OC)cc2)[C@H]2c3cc(C(=O)N(C)C)n(Cc4ccc(C)c(F)c4F)c3C[C@H]2CN1C(=O)c1ccccc1 | 47.9% | nt | 32.2%
CCOC(=O)CN(Cc1ccccc1)C(C(=O)NC1CCCCC1)c1ccccc1 (stereo not drawn) | -28.0% | nt | 2.51µM*
O=C(Nc1ccccc1O)c1ccccc1O | -22.7% | 20µM* | ?
Cc1ccc(OCc2nc3ccccc3n2CCOc2ccc(Cl)cc2)cc1 | 4.3% | nt | -12.9%
CCOc1ccc2nc(C)cc(C(=O)O)c2c1 | -13.8% | 2.2% | -9.2%
SMILES | p53ts 32C tox | Luciferase inh | p53ts 39C tox
CC1CCN(S(=O)(=O)c2ccc3c(c2)N(CC(=O)NC(C)C)C(=O)CS3)CC1 | 3.6% | nt | -2.4%
C[C@H]1CN(S(=O)(=O)c2cccc3cnccc23)CCN1 | 7.7% | -1.5% | 9.6%
CSc1ncc(C(=O)NCc2ccccc2)c(-c2ccccc2)n1 | -3.8% | nt | nt
COc1ccc(CSc2nc3ncccc3[nH]2)cc1 | 15.8µM* | nt | nt
Cc1ccc2[nH]cc(C(c3ccccc3)c3ccc(C)s3)c2c1 (stereo not drawn) | ? | nt | 12.6µM*
O=S(=O)(Cc1nc2ccccc2s1)c1ccccc1 | -12.3% | -12.7% | -15.8%
Nc1nc(F)nc2c1ncn2[C@@H]1O[C@H](CO)[C@@H](O)[C@@H]1O | nt | 0.8%[25.5 µM] | nt
Cc1noc(C)c1-c1ccc2ncnc(NCc3cccnc3)c2c1 | 5.8% | 1.5%[2.29 µM] | -8.1%
CCCCNS(=O)(=O)c1ccc(C)c(-c2nnc3c4ccccc4c(C)nn23)c1 | 8.6% | nt | -7.0%
CCOc1ccc(NC(=O)/C=C/c2ccccc2)c([N+](=O)[O-])c1 | nt | nt | 1.3%
CCN(CC)c1ccc(-c2nc(-c3ccccn3)no2)cc1[N+](=O)[O-] | -6.2% | nt | -9.8%
CC(=O)c1cccc(NS(=O)(=O)c2ccc(N/C=C/C(=O)c3ccc(F)cc3)cc2)c1 | nt | nt | -19.1%
COC(=O)C1=C(C)NC(C)=C([N+](=O)[O-])[C@H]1c1ccccc1C(F)(F)F | 13.9% | -0.6% | 11.6%
CC(=O)c1c(C)[nH]c(C(=O)Nc2ccc3c(c2)OCCO3)c1C | ? | 12.6µM* | ?
CCOc1ccc2nc(N3CCCC(C(=O)NCCc4ccc(C)cc4)C3)sc2c1 (stereo not drawn) | 1.5% | nt | -18.3%
O=S(=O)(O)c1cc(N=Nc2cccc3ccccc23)c(O)c2ncccc12 | -10.6%[9.22 µM] | -5.6%[11.4 µM] | -12.6%[9.22 µM]
O=C(Nc1ccccc1-c1ccccc1NC(=O)c1ccco1)c1ccco1 | -16.4% | nt | -0.3%
Cc1ccc(OCCCn2c(CO)nc3ccccc32)cc1 | -18.2% | 20µM* | -18.4%
COc1ccc(CCN2C(=NC(=O)CCC(=O)O)SC3CS(=O)(=O)CC32)cc1OC (stereo not drawn) | 1.8% | 12.6µM* | -0.5%
COc1ccc(CNC(=O)c2nc(SC(C)C)ncc2Cl)cc1 | 0.7% | nt | -24.3%
O=C(COc1ccc(Cl)cc1Cl)NC1CCSC1=O (stereo not drawn) | -19.7% | 25.1µM* | ?
CCOC(=O)c1ccc(NC(=O)N2CCc3ccccc32)cc1 | ? | 3.98µM* | ?
O=C(Nc1ccc(N2CCOCC2)c(Cl)c1)C1CCCCC1 | 12.8% | -2.2% | -11.4%
O=C(Cc1cccs1)Nc1nc2c(s1)CCCC2 | ? | -22.7% | ?
C=CCN1C(=NC(=O)CCCC(=O)O)SC2CS(=O)(=O)CC21 (stereo not drawn) | -7.2% | 0.6% | 3.6%
SMILES | p53ts 32C tox | Luciferase inh | p53ts 39C tox
COc1cc(S(=O)(=O)n2c(C)nc3ccccc32)ccc1F | -6.5% | 0.0% | 7.5%
COc1ccccc1CNC(=O)C(C)n1c(=O)cc(C(F)(F)F)c2c(C)nn(C)c21 (stereo not drawn) | 2.9% | nt | -2.1%
Cc1ccccc1-c1noc(-c2ccc(O)cc2)n1 | -18.5% | 20µM* | -15.0%
COc1ccc(-c2csc(/C(C#N)=C/Nc3ccc4c(c3)OCCO4)n2)cc1 | -23.9% | nt | -3.9%
COCCNC(=O)c1cc(-c2ccc3c(c2)OCO3)on1 | ? | 12.6µM* | ?
C(=N\c1nc2ccccc2[nH]1)/c1cccs1 | -7.2% | 7.94µM* | -2.7%
Cc1cc(C)c(OCC(=O)N(Cc2ccc(N(C)C)cc2)Cc2ccco2)c(C)c1 | ? | nt | -14.3%
Cc1ccc(C(=O)COC(=O)c2cccs2)cc1 | 20µM* | nt | -23.2%
COC(=O)C/C=C\[C@@H](C)[C@@H](/C=N\OC[C@@H]1O[C@H](c2ccccc2)C=C[C@@H]1Oc1ccc(OC)cc1)NS(=O)(=O)c1ccc(C)cc1 | 2.8%[9.22 µM] | -2.0%[11.4 µM] | 7.4%[9.22 µM]
CCN(C(=O)Cn1c(SCC(=O)Nc2ccc(OC)cc2)nc2ccccc21)c1cccc(C)c1 | 15.3% | nt | 2.6%
C=C(C)COc1ccc2c(C)c(CC(=O)OC)c(=O)oc2c1C | -23.7% | 15.8µM* | -10.0%
CCOc1ccc(-c2cn3c(n2)sc2cc(C(=O)NCCCN4CCCCCC4)ccc23)cc1 | 8.4% | nt | 19.9%
Cc1cc(O)c(C(C)C)cc1CN1CCCCC1 | 10.3%[9.22 µM] | 1.0%[11.4 µM] | -6.9%[9.22 µM]
CN1[C@@H]2CC(OC(=O)[C@@H](CO)c3ccccc3)C[C@@H]1[C@H]1O[C@H]12 (stereo partly drawn) | nt | -0.3%[11.4 µM] | nt
CC1C(=O)OC2CC34C5CC(C(C)(C)C)C36C(OC(=O)C6O)OC4(C(=O)O5)C21O (stereo not drawn) | -9.5% | nt | 3.6%
CC(C)n1cnc2cc(NCc3nc4ccccc4n3C)ccc21 | ? | 12.6µM* | ?

Screening results: PubChem BioAssay, National Center for Advancing Translational Sciences (NCATS)
